# Target: TRIM48
# Test: pooled miR-30 sensor sort-seq; sequence = guide strand
# Settings: shRNA
# Further: reference of the scale not given here.
row,Sequence,sensor-assay potency score (higher = more potent)
1,TTAACAGCTTCTCCCAGTGTTC,-1.29
2,AACATCTTCTTTGTCTCCCTGT,0.214
3,TTCTCTGATTTTCACAAGCTTT,-1.29
4,TTTCTCTGCTGTATTGTCTTTA,-0.0647
5,TTCTTTAACAGCTTCTCCCAGT,-0.186
6,TTCTCAAATCTCCACATCGGAA,-1.49
7,TTTCTTTAACAGCTTCTCCCAG,-0.688
8,ATGTCGTTCTTAACACACCCAA,-1.03
9,TTCTCTGCTGTATTGTCTTTAT,-1.43
10,AAACCGAACCTATTTGTCCTGT,0.0588
11,TGCTGTATTGTCTTTATGCATT,-1.57
12,TGTCGTTCTTAACACACCCAAG,-1.51

# Target: TRIM50
# Test: as above
# Settings: shRNA
row,Sequence,sensor-assay potency score (higher = more potent)
1,TTGTGGTGGTCCTCATTGCCGA,-1.14
2,TCCAACTTGAGAGGCTCCGGGG,-1.47
3,TGAACTTGTGGTGGTCCTCATT,-1.36
4,TTCCGGATGAACTTGTGGTGGT,-0.035
5,TTCGCCCTGCTCATAGTGCAGG,-1.35
6,TTGGGCAGGGAGCTGCTGCCGT,-1.11
7,TGGAACTTCCGGATGAACTTGT,-0.0502
8,TAGTCGAAGCGCTCAGGCTGGC,-0.915
9,TCATAGTGCAGGTAGAGCCCGA,-0.353
10,TGCTGTAGTCGAAGCGCTCAGG,-1.06
11,AAAACTTTCCGGAAGAGCCTTT,-0.209
12,TTCAGCTTGCCCTTACGGCTGG,-0.338

# Target: TRIM54
# Test: as above
# Settings: shRNA
row,Sequence,sensor-assay potency score (higher = more potent)
1,TTATTGATCAGCTCCTTGGCCT,-0.188
2,TTGCCTGCCACCAGCATCGCGA,-1.1
3,TTTGGAGAACATCTCCAGGCAG,-0.659
4,AACAACTGCTTCTGCCTCCGGC,-0.512
5,TCGCTGAGCTCACTCTTCTGGC,-0.97
6,TGGTTTGGAGAACATCTCCAGG,-1.46
7,TCCATCTGTGTGATCACTGCTT,-0.164
8,TAGTCTGGCACACCTCCTCCAT,-1.55
9,TTGGAGAACATCTCCAGGCAGA,-0.654
10,TTGTCCTCGATAGTCTGGCACA,-1.37
11,TTTAACAACTGCTTCTGCCTCC,0.72
12,TAACAACTGCTTCTGCCTCCGG,-0.255

# — the OligoGym collection
